LGR2 inh: inhibitors of bursicon-induced Drosophila LGR2 receptor cAMP signaling | HEK293 LGR2, CRE-luciferase, bursicon-stimulated, 4 h | inhibition, % at 9.99 µM | 0.35% of 380,000 active | AID 720647;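 active = drop in luminescence signal, shown as inhibition above about 50% in the replicate tests, limit read from the data, passing the limit was not always enough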;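 also: agonist challenge used bursicon conditioned medium at about half maximal strength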
Shn3 3UTR inh: inhibitors of Schnurri-3 3'UTR reporter in osteoblasts; Clone20 osteoblast Shn3 3'UTR firefly luciferase, 24 h; inhibition, % at 12.5 µM; 0.52% of 360,000 active; AID 588674;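 active = mean inhibition of at least 75% with every replicate also reaching 75%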
MITF TRPM1 inh: reduces MITF-dependent TRPM1 promoter luciferase signal | SK-MEL-5 TRPM1 promoter luciferase, 24 h | inhibition, % at 12.5 µM | 0.83% of 330,000 active;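 active = mean inhibition across replicates of 60% or more, whatever share of single replicates reaches that level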
EBV LMP1 NFkB: reduces LMP1-driven NF-kappaB luciferase signal; LMP1-induced NF-kappaB luciferase reporter cells, luminescence; inhibition, % at 12.5 µM; 0.69% of 350,000 active; in the data active = inhibition above about 41%
EWS-Fli block: EWS/Fli transcriptional activity inhibition. A673 NR0B1-luciferase reporter, viability-normalised. inhibition, % at 12.6 µM. 0.67% of 350,000 active;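 active = mean inhibition of at least 50% after viability correction, with every replicate also passing that limit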;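 also: firefly luciferase signal divided by Alamar Blue viability fluorescence both relative to DMSO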
PAX8 reporter: PAX8 transcriptional activity inhibition | AID 652154 | 1.2% of 360,000 active | RMG-I TPO-luciferase reporter, SteadyGlo, 24 h | inhibition, % at 12.6 µM;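 active = mean replicate inhibition at least 60% with every replicate also reaching 60%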;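 also: luciferase light reporting Pax8 driven TPO promoter activity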
DNA binder FP: binds DNA displacing acridine orange; AC35, µM (titrated, usually from 68 µM); AID 720586; salmon sperm DNA acridine orange fluorescence polarization; 2% of 640 active; shares compounds with EWS-Fli block;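 active = fitted curve reaches a 35% signal fall AC35 below twice the sample's top valid tested dose, actives reach about 48 µM in these data; inactive = the rest, including activity in the rising direction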;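 also: lower polarization ratio signals compound binding to DNA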
Numbers stand for hits; . = inactive; ? = inconclusive; / = no result shown. Shown are actives, neighbours in structure and some others; about 2.2% of the full set was active somewhere.

SMILES | LGR2 inh | Shn3 3UTR inh | MITF TRPM1 inh | EBV LMP1 NFkB | EWS-Fli block | PAX8 reporter | DNA binder FP
C[C@@H]1CN([C@@H](C)CO)C(=O)c2cccc(N(C)C)c2O[C@@H]1CN(C)Cc1ccc(C(=O)Nc2ccccc2N)cc1 | / | / | / | / | 54 | . | .
CCCNC(=O)C[C@H]1C[C@H]2c3cc(NS(C)(=O)=O)ccc3O[C@H]2[C@@H](CO)O1 | . | / | / | / | . | / | /
CCN(CC)c1ccc(C2NC(=O)c3ccccc3N2)cc1 (stereo unspecified) | 87.7 | . | . | 43.1 | 62.4 | ? | .
C[C@H](CO)N1C[C@H](C)[C@@H](CN(C)Cc2ccccc2)OCCCC[C@H](C)Oc2ccc(NC(=O)Nc3cccc4ccccc34)cc2C1=O | . | / | / | / | . | . | /
CC(=O)Nc1cc(C(=O)NCc2ccco2)ccc1Sc1ccc(F)cc1 | . | . | . | . | 85.0 | . | .
COc1ccc(/C=C/C(=O)c2ccc(C(=O)/C=C/c3ccc(OC)c(OC)c3)cc2)cc1OC | . | 87 | . | . | 62 | . | .
Cc1noc(C)c1S(=O)(=O)Nc1cccc2c1O[C@@H](CN(C)CC1CC1)[C@@H](C)CN([C@@H](C)CO)C2=O | . | / | / | / | . | / | /
Oc1c(C(c2ccc(Cl)cc2)N2CCCC2)cc(Cl)c2cccnc12 (stereo unspecified) | . | . | . | . | 53 | 70 | .
CCCN1C/C(=C/c2ccc3c(c2)OCO3)C(=O)/C(=C/c2ccc3c(c2)OCO3)C1 | . | . | 84 | . | 64 | . | .
C[C@H]1CN([C@@H](C)CO)C(=O)Cc2cc(NS(C)(=O)=O)ccc2O[C@@H]1CN(C)S(C)(=O)=O | . | / | / | / | . | / | /
CC(=Nc1ccccc1)C1=C(O)C(Cc2cccc(F)c2)NC1=O (stereo unspecified) | . | . | / | . | . | . | /
CC1(C)N=C(N)N=C(N)N1c1ccc(OCCCOc2ccccc2)c(Cl)c1 | . | . | . | . | 58.8 | 71.1 | .
N#CC(C#N)=C1C=CC=CN1/C(=C\c1ccco1)C(=O)c1ccc(Cl)cc1 | 105.2 | 97.3 | 89.8 | . | 86.1 | / | .
C[C@@H]1CCCCO[C@@H](CN(C)S(=O)(=O)c2ccccc2)[C@H](C)CN([C@@H](C)CO)C(=O)c2cc(NC(=O)Nc3cccc4ccccc34)ccc2O1 | . | / | / | / | . | . | /
O=S(=O)(c1ccc(F)cc1)N1C[C@H]2[C@@H](c3ccccc31)[C@H](CO)N2Cc1ccccc1Cl | . | / | / | / | 59.6 | 109.1 | .
Cc1cc(C(=O)CN2C(=O)c3ccccc3S2(=O)=O)c(C)n1C(C)C | 76 | . | . | 70 | 73 | 71 | .
C[C@@H]1CN([C@H](C)CO)C(=O)c2cccc(NC(=O)Nc3ccccc3)c2O[C@@H]1CN(C)Cc1ccc(-c2ccccc2)cc1 | . | / | / | / | . | . | /
CN(C)CC(=O)N1C[C@@H]2N[C@H](C1)C2c1ccc(/C=C/c2ccccc2)cc1 (stereo partly specified) | . | / | / | / | . | . | /
CO[C@@H]1CN(C)C(=O)c2ccc(NS(C)(=O)=O)cc2OC[C@H](C)N(Cc2cccnc2)C[C@H]1C | . | / | / | / | . | / | /
O=S(=O)(NCC1CCCO1)c1cc(Cl)ccc1Br (stereo unspecified) | . | . | . | . | / | / | /
O=c1ccc2[n+]([O-])c3ccc(O)cc3oc-2c1 | . | . | . | . | 57 | 81 | 14µM
C[C@@H]1CCCCO[C@@H](CN(C)Cc2ccc(C(F)(F)F)cc2)[C@@H](C)CN([C@H](C)CO)C(=O)c2cc(NS(=O)(=O)c3ccccc3)ccc2O1 | . | / | / | / | . | . | /
C[C@@H]1CN([C@@H](C)CO)C(=O)c2cccc(NS(=O)(=O)c3ccc(F)cc3)c2O[C@@H]1CN(C)Cc1ccc(C(=O)Nc2ccccc2N)cc1 | . | / | / | / | 55 | / | .
Cc1ccc(S(=O)(=O)Nc2ccc3c(c2)C(=O)N([C@@H](C)CO)C[C@@H](C)[C@H](CN(C)C(=O)Nc2ccc4c(c2)OCO4)OCCCC[C@@H](C)O3)cc1 | . | / | / | / | . | . | /
Nc1ccc(-c2cc3ccccc3oc2=O)cc1 | . | . | 93.6 | 58.0 | 79.1 | . | .
SMILES | LGR2 inh | Shn3 3UTR inh | MITF TRPM1 inh | EBV LMP1 NFkB | EWS-Fli block | PAX8 reporter | DNA binder FP
Cc1ccccc1-c1cnc2c(c1)C(=O)N([C@@H](C)CO)C[C@H](C)[C@H](CN(C)C(=O)c1ccccc1)O2 | . | / | / | / | . | . | /
CN(C)c1ccc2c(c1)[C@@H]1C[C@@H](CC(=O)NCc3ccc(Oc4ccccc4)cc3)O[C@H](CO)[C@@H]1O2 | / | / | / | / | 52 | . | .
COc1ccc(CCC(C)NCC2CCCCC2)cc1 (stereo unspecified) | . | . | . | . | 90 | . | .
O=C(CC1SC(=Nc2ccc(OC(F)F)cc2)N(CCN2CCOCC2)C1=O)Nc1ccc(F)cc1F (stereo unspecified) | . | . | . | . | . | . | /
Cc1ccnc2c1ccc1ccccc12 | . | . | . | . | . | . | /
CCCCCCN(C(=O)CCCCCN1C(=O)NC(c2ccc([N+](=O)[O-])cc2)C(C(=O)OCc2ccccc2)=C1C)C(C(=O)NCCCC)c1ccc(OCC(=O)OC)c(C(=O)OC)c1 (stereo unspecified) | . | / | / | / | ? | . | /
Cc1noc(C)c1S(=O)(=O)N(C)C[C@H]1OCCCC[C@H](C)Oc2ccc(NC(=O)Cc3ccccc3)cc2C(=O)N([C@H](C)CO)C[C@@H]1C | . | / | / | / | . | . | /
COc1cc(-c2cnc3c(NC=O)cc(-c4cccc(NC(C)=O)c4)cn23)cc(OC)c1OC | . | . | / | / | 62.1 | 105.1 | .
COc1ccc(C(CCNCc2ccc(OC(C)C)cc2)C(C)C)cc1 (stereo unspecified) | . | . | / | / | 70.4 | . | .
O=C(O)c1ccc2cc(-c3ccccc3)[nH]c2c1 | / | . | . | . | 64 | . | .
COc1cc(/C=N/NS(=O)(=O)c2ccc3ccccc3c2)ccc1OCc1ccc(C(=O)O)cc1 | 82 | . | 64 | 67 | 69 | 84 | .
CCN=c1scc(-c2ccc(F)cc2)n1/N=C/c1ccccn1 | . | . | . | . | . | . | /
Cc1ccc(C(=O)CN2/C(=C(\O)c3ccccc3)C(=O)c3ccccc3S2(=O)=O)c(C)c1 | / | . | . | . | / | / | /
COc1ccccc1NC(=O)N[C@H]1CC[C@H](CCNC(=O)c2ccc3c(c2)OCO3)O[C@@H]1CO | . | / | / | / | . | . | /
COc1ccc(NC(=O)Nc2ccc3c(c2)C(=O)N(C)C[C@@H](OC)[C@@H](C)CN[C@@H](C)CO3)cc1 | . | / | / | / | . | . | /
O=C(Nc1cccc(Oc2ccc3c(c2)C(=O)NC3=O)c1)c1cccs1 | . | . | . | . | 74 | . | .
COc1ccccc1C#Cc1ccc2c(c1)O[C@H](CN(C)Cc1ccccc1)[C@@H](C)CN([C@H](C)CO)S2(=O)=O | . | / | / | / | . | / | /
CCNC(=S)N1CCN(c2nc(-c3ccc(F)cc3)cs2)CC1 | . | . | . | . | . | . | /
CC(=O)c1c2c3c(c(Br)ccc3n(C)c1=O)C(=O)c1ccccc1-2 | . | . | . | . | / | . | /
Cc1ccccc1/C=N/Nc1nc2ccccc2[nH]1 | . | . | . | . | . | . | /
COc1ccccc1C(CCNCc1ccc(N(C)C)cc1)c1ccc(OC(C)C)cc1 (stereo unspecified) | . | 93.0 | 76.7 | . | 60.5 | . | .
